Assay outcomes (PubChem BioAssay)
This is a sample that favours compounds with a hit; in the whole collection about 6% have one here.
ERK AVP block – inhibitors of vasopressin-stimulated ERK signaling pathway. Potency, µM (top dose mostly 57.5 µM), for inactives: at the top dose activity, negative = inhibition, usual class: inhibitors. hit rate 0.99% among 72,000. HEK293-V1b, vasopressin-stimulated pERK AlphaScreen; note: nearly all actives have a fitted effect of over 55% in size
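Phosphorylated ERK1/2 detected via AlphaScreen bead proximity in lysates of V1b-expressing HEK293 cells given 25 nM vasopressin for 5 min after 30 min compound exposure (37 °C). AC50 from Hill equation; basal DMSO 0%, vasopressin 100%.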
Bst PK mod – alters activity of Bacillus stearothermophilus pyruvate kinase; purified pyruvate kinase, luminescence ATP production; ribose 5-phosphate activator present at AC10; Potency, µM; hit rate 1.2% among 51,000; AID 361; in the data active = potency below about 11 µM; inconclusive = mostly about 12 µM to 25 µM;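 the screen sought inhibitors and activators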;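 note: scaled between full activation by ribose 5 phosphate and full inhibition by luteolin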
ALOX15 inhib – 15-hLO (ALOX15) enzyme inhibition; AID 887; purified 15hLO-1, xylenol orange hydroperoxide absorbance; P16050; hit rate 1.4% among 74,000; Potency, µM (doses to about 57.1 µM), for the others: at the highest dose activity change, negative = inhibition, usual class: inhibitors; note: nearly all actives have a fitted effect of over 55% in size
Target sequence (P16050 whole entry, looked up): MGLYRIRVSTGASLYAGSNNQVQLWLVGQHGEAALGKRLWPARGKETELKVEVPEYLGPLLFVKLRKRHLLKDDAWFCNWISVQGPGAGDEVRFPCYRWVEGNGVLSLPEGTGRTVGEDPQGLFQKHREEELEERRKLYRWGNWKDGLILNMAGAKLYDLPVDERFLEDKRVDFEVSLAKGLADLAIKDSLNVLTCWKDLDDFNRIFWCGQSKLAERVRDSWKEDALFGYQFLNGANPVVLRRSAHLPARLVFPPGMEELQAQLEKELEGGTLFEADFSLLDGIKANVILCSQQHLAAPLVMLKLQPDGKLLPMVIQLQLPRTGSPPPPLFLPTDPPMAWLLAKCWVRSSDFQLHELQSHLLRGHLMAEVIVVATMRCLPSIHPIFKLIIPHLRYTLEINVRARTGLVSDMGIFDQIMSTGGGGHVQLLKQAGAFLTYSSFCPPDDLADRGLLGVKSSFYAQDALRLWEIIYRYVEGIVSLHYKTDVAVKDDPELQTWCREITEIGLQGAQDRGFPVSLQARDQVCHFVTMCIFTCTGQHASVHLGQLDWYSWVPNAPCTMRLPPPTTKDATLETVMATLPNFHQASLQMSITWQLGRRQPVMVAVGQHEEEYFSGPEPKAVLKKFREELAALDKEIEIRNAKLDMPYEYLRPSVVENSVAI
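Purified human 15hLO-1 (40 nM) in 25 mM Hepes pH 7.5, 0.01% Triton X-100, preincubated 15 min RT with compound, then 50 uM arachidonic acid for 6 min. Hydroperoxide read by ferrous/xylenol orange, 30 min; 573/405 nm absorbance ratio gave progress.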
Tau fil binding – binds recombinant human tau filaments; P10636; recombinant tau filaments, thioflavin S fluorescence, 15 h; filaments grown with octadecylsulfate alongside compound; Potency, µM (doses to about 57.1 µM), inactives show at the top dose activity change, negative = inhibition; hit rate 2% among 71,000; AID 596;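 note: actives lower thioflavin S fluorescence by blocking filaments or displacing dye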
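Tau 2 uM in ThS buffer dispensed; compound added; 60 uM ODS added (finals 1 uM tau, 30 uM ODS); 15 h 37 C; fluor ex450/em510.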
Pol III holo inh – inhibitors of bacterial DNA polymerase III holoenzyme. reconstituted DNA polymerase III holoenzyme replication, biochemical. Potency, µM (highest dose often 57.1 µM), without a hit: at the highest dose activity change, negative = inhibition. hit rate 0.25% among 71,000. AID 603
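Reconstituted *E. coli* holoenzyme (0.35 nM Pol III, 1 nM beta, 154 nM SSB, 2 nM primase) was preincubated with compound for 15 min at RT. Synthesis on 1.4 nM ssM13Gori ran 35 min, then was stopped with PicoGreen/EDTA and read as dsDNA fluorescence.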
FLuc inh – firefly luciferase inhibition; purified firefly luciferase, luminescence, 8 min; hit rate 2.2% among 72,000; Potency, µM (doses to about 57.1 µM), without a hit: at the highest dose activity change, negative = inhibition, actives largely listed as inhibitors; note: nearly all actives have a fitted effect of over 40% in size
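qHTS concentration-response profiling: light output of P. pyralis luciferase with luciferin and 10 uM ATP, imidazole buffer pH 7.2. Read by luminescence after 8-min room-temperature incubation.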
Active calls of the source: *; i = inactive; ? = inconclusive; / = no result shown; ! = not confirmed by another sample; [ ] = dose if it differs, or a comment. Unless noted, calls come from the whole dose curve; as a rule, active = well fitted curve in the direction sought with a large enough effect; inconclusive = small, poorly fitted or top-dose-only effect, or another doubt; inactive = no such curve, though single readings can be large; an effect the other way counts as inactive or inconclusive. Unless noted, % is set by controls: 0 for no effect and ±100 for the full control effect; potency is the fitted concentration of half-maximal effect.

SMILES	ERK AVP block	Bst PK mod	ALOX15 inhib	Tau fil binding	Pol III holo inh	FLuc inh
Cc1cc(-c2csc(NC(=O)c3ccc(=O)n(C)n3)n2)c(C)n1CC1CCCO1 (configuration not stated)	-8.8%	9.1*	?	7.94µM*	-6.3%	-0.9%
CC(NC(=O)c1cc(-c2ccc(O)cc2)on1)c1ccccc1 (configuration not stated)	0.9%	/	-10.3%	-17.6%	-6.6%	-0.8%
CCCCCn1c(-c2ccco2)nc2nc3ccccc3nc21	-19.5%	/	?	12.6µM*	-7.9%	-3.3%
CC(=O)[C@@]1(O)Cc2c(O)c3c(c(O)c2[C@H](O[C@H]2C[C@H](N)[C@H](O)[C@H](C)O2)C1)C(=O)c1ccccc1C3=O	?	/	?	1.58µM*	3.98µM*	-23.1%
COc1ccc(Cc2nnc(-c3cccc(C)c3)o2)cc1OC	-18.2%	/	-4.1%	-3.2%	-1.0%	-3.2%
COc1ccc(CCn2c(-c3ccco3)nc3nc4ccccc4nc32)cc1	-4.2%	>57	-5.5%	12.6µM*	0.2%	-0.6%
COC(=O)c1ccc(C(NC(=O)OCc2ccccc2)/C(C)=C/[C@@H](C)C(=O)Nc2ccc(OC)cc2)cc1 (some centres not stated)	-18.8%	/	-14.7%	20.3%	-2.3%	/
CCN(CC)S(=O)(=O)c1cccc(-c2nnc(SCC(=O)c3cc(C)n(C)c3C)o2)c1	-2.4%	>57	5.1%	-3.6%	-3.2%	-0.9%
O=C1C(Cl)=C(NC2CCc3ccccc32)C(=O)c2ncccc21 (configuration not stated)	?	/	-17.2%	25.1µM*	-5.7%	/
CC1=C(CCC(=O)O)c2cc3nc(cc4[nH]c(cc5[nH]c(cc1n2)c(C)c5C(C)O)c(C)c4C(C)O)C(C)=C3CCC(=O)O (configuration not stated)	37.1%	/	-14.0%	/	/	/
CCOc1ccc(C(=O)NCc2cccs2)cc1	-17.7%	>57	3.2%	-5.7%	0.2%	-10.6%
CC(=O)Nc1cccc(NC(=O)c2ccco2)c1	/	/	1.1%	/	/	/
COC(=O)c1cccc(Nc2nc3ccccc3nc2C)c1	25.1µM*	/	-4.6%	40.4%	3.7%	2.3%
C=NC(C(=O)NC1C(=O)N2C1SC(C)(C)C2C(=O)O)c1ccccc1 (configuration not stated)	-1.4%	/	-25.2%	/	/	/
CN(Cc1ccco1)c1ncncc1-c1ccccc1C(F)(F)F	-0.6%	/	9.9%	-1.0%	0.0%	-0.5%[2.29 µM]
Nc1ncn([C@@H]2O[C@@H](CO)[C@@H](O)[C@H]2O)c(=O)n1	/	/	/	-9.3%	-0.6%	0.0%
O=C(Nc1cnn(Cc2ccc(F)cc2)c1)c1cc(-c2ccc(Br)cc2)on1	/	/	-15.1%	82.0%	4.8%	0.1%
CCc1ccccc1OC[C@@H](O)CN[C@H]1CCCc2ccccc21	-26.1%	/	-10.4%[25.6 µM]	12.6µM*	-2.5%	-14.2%
O=C(Nc1ccccc1-c1nc2ccccc2o1)c1ccc2c(c1)OCCO2	2.9%	>57	12.0%	-8.2%	-2.8%	-0.3%
O=[N+]([O-])c1cccc(Cl)c1Cl	-3.4%	/	-3.7%	4.4%	-3.2%	/
CC1(C(=O)CSc2nc3ccccc3s2)CCC(=O)O1 (configuration not stated)	/	10.2*	/	/	/	0.4%[25.5 µM]
CCC(=O)Nc1ccc2oc(-c3ccccc3Br)nc2c1	-11.9%	/	-2.1%	78.5%	-4.2%	?
CC1=CC(C)(C)Nc2ccccc21	11.2%	/	-8.4%	15.8µM*!	-2.0%	/
O=C(O)C1CCCN1S(=O)(=O)c1cccc2cccnc12 (configuration not stated)	/	/	9.8%	-3.0%	-4.7%	2.9%
CN(Cc1ccco1)c1cc(-c2ccc3c(c2)OCO3)ncn1	-21.4%	/	-29.7%	5.5%	-3.3%	-4.5%[2.29 µM]
SMILES	ERK AVP block	Bst PK mod	ALOX15 inhib	Tau fil binding	Pol III holo inh	FLuc inh
CC1(C)[C@@H](O)CC[C@@]2(C)[C@H]1CC[C@]1(C)[C@H]2C(=O)C=C2[C@@H]3C[C@@](C)(C(=O)O)CC[C@]3(C)CC[C@@]21C	/	/	/	?	-7.5%	0.7%[11.4 µM]
COC1C=CO[C@@]2(C)Oc3c(C)c(O)c4c(O)c(c5c(nc6cc(C)ccn65)c4c3C2=O)NC(=O)/C(C)=C\C=CC(C)C(O)[C@@H](C)C(O)C(C)[C@@H](OC(C)=O)C1C (some centres not stated)	?	/	-11.8%	/	/	/
O=C(O)C1=CC(=C(c2ccc(O)c(C(=O)O)c2)c2ccc(O)c(C(=O)O)c2)C=CC1=O	5.5%	/	2.51µM*	-4.8%	0.0794µM*	0.0%
O=C(N/N=C1/C[C@@H](O)[C@@H](O)[C@@H]2[C@@H]3C(=O)N(Cc4ccccc4)C(=O)[C@H]3CC[C@H]12)OCc1ccccc1	1.5%[11.5 µM]	/	15.9%[11.4 µM]	/	/	0.8%[11.4 µM]
CC(C)[C@@H](CC(=O)N[C@@H]1CCCC[C@H]1C(=O)N[C@H](CC(=O)N[C@@H](CCC(=O)O)CC(=O)O)Cc1ccccc1)NC(=O)C[C@H](Cc1ccccc1)NC(=O)[C@@H]1CNCC[C@H]1N	/	/	/	5.2%	-4.0%	/
NC(=O)c1cc(N)ccc1N1CCCC1	-13.7%	>57	?	15.8µM*	-10.2%	-6.7%
CCC(=O)/C=C/C1C(C)=CCCC1(C)C (configuration not stated)	11.8%	/	25.1µM*	-3.5%	5.7%	/
Cc1ccc(-c2nc3cc(N)ccc3o2)cc1	-17.9%	/	0.1%	-27.2%	-3.2%	2.51µM*
CCOC(=O)C1=C(CSc2nc(C)ccc2C#N)OC(N)=C(C#N)C1c1cccc(OC)c1OC (configuration not stated)	-20.1%	>57	20µM*	0.5%	-5.0%	-6.5%
CC(C(=O)NCc1ccc2c(c1)OCO2)N1c2cccc3cccc(c23)S1(=O)=O (configuration not stated)	5.8%	0.94*	-12.3%	-5.3%	-1.0%	-0.7%
O=C1[C@H]2[C@H]3[C@H](O)[C@H](O)C/C(=N/OC[C@@H](O)COCc4ccco4)[C@H]3CC[C@@H]2C(=O)N1Cc1ccc2c(c1)OCO2	15.4%[11.5 µM]	/	3.7%[11.4 µM]	/	/	-3.6%[11.4 µM]
S=c1[nH]nc(COc2ccc(Cl)cc2)o1	-17.1%	3.93*	1.7%	2.1%	-2.2%	0.3%
COC(=O)c1ccc2c(c1)SC1=C(CCCC1=O)N2	?	>57	15.8µM*	15.8µM*	-2.0%	-17.4%
O=C1c2ccccc2S(=O)(=O)N1CC(O)Cn1ccc2ccccc21 (configuration not stated)	5.4%	>57	0.2%	-8.3%	-2.4%	0.8%
COc1ccc(CC(=O)Nc2cccc(-c3nnc(-c4cccc(C)c4)o3)c2)cc1OC	3.16µM*	/	-14.3%	i	-7.6%	?
C[C@@]12C(=O)OC(=O)[C@@]1(C)[C@H]1CC[C@@H]2O1	7.94µM*	/	11.3%	?	-3.2%	-1.9%[11.4 µM]
Cn1nnc(-c2ccc(OCc3ccccc3F)cc2)n1	25.7%	>57	1.5%	35.1%	1.7%	25.1µM*
O=C(CN1CC(c2ccccc2)CC1=O)Nc1ccc2c(c1)OCO2 (configuration not stated)	-13.1%	/	0.1%	25.1µM*	-3.4%	-3.6%
CCCOCC(C)OCC(C)O (configuration not stated)	13.8%	/	6.2%	12.1%	-0.9%	/
CCCc1cc(=O)oc2cc(C)c(CN3CCCC3)c(O)c12	-27.1%	>57	12.6µM*	12.6µM*	-17.7%	2.8%
